# Screening results: PubChem, Johns Hopkins Ion Channel Center
# KCNQ2 block: rat KCNQ2 potassium channel inhibitors, primary screen, cell-based, CHO-K1, FluxOR thallium flux, B-score | B-score at 10 µM | 20 min; hits give low values | Potassium voltage-gated channel subfamily KQT member 2 (Rattus norvegicus), O88943 | AID 2156, 2009 | hit rate 1.1% among 310,000;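 active means fluorescence ratio B-score at most minus 3 library SDs, with starting brightness B-score within 2 library SDs, cut at about -5.5 in these data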
# Target sequence (O88943 whole entry, looked up): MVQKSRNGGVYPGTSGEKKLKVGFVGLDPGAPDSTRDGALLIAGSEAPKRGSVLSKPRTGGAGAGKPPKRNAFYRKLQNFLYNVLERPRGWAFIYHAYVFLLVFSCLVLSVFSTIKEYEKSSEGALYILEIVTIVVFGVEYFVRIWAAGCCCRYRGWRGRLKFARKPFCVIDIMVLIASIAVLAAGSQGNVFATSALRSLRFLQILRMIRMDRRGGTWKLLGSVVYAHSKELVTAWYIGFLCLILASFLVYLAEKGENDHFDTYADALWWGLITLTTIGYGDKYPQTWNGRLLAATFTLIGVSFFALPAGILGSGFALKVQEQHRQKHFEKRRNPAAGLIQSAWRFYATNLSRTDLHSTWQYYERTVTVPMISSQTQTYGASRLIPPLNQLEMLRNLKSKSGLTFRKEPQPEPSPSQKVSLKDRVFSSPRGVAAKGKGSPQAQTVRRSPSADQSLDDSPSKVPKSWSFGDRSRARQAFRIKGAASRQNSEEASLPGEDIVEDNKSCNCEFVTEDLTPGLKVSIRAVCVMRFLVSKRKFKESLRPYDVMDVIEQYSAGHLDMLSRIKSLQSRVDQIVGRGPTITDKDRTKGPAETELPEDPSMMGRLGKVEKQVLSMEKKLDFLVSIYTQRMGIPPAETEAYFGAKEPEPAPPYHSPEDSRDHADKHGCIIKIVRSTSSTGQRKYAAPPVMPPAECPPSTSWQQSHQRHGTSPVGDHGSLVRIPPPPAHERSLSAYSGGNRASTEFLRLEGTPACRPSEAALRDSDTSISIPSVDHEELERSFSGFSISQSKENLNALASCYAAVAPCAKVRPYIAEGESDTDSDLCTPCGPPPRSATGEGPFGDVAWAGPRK
# KCNQ2 pot: potentiators of rat KCNQ2 potassium channel; CHO-K1 KCNQ2, FluxOR thallium flux fluorescence; hits give high values; B-score at 10 µM; hit rate 0.54% among 310,000;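 active means fluorescence ratio B-score at least 3 SD of library B-scores, with initial fluorescence B-score within 3 of them, cut at about 5.3 in these data; same plate scores as AID 2156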;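 further: B-score of peak minus minimum over baseline fluorescence ratio after K+ and Tl+ stimulus; positive B-score means potentiation of KCNQ2 with more thallium influx and brighter signal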
# Kir21 conf inh: mouse Kir2.1 channel blockers, retest, confirmation, cell-based, FluxOR thallium flux, duplicate | shares compounds with KCNQ2 pot | Kir2.1-expressing cells, FluxOR thallium flux fluorescence; hits give low values | Tl flux remaining, % of negative control (hits give low values), % at 10 µM | hit rate 41% among 2,300;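 active means Primary-screen hit whose thallium flux fell at least 3 control SD below untreated wells in both duplicates, with normal baseline fluorescence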;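 further: 0% = blank wells without stimulus and 100% = stimulated no-compound controls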
# HEK293 Tl flux: alters thallium flux in parental HEK293 cells, Kir2.1 counter-screen; AID 2105; hit rate 19% among 2,300; shares compounds with KCNQ2 pot; FluxOR signal as % of negative control (100 = no effect), % at 10 µM; FluxOR thallium flux fluorescence; 0% = unstimulated blank wells;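 active means dye signal at least 3 control SD above or below untreated wells in both duplicates, raw fluorescence within 3, either direction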;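 further: percent is based on the flux ratio of peak minus minimum fluorescence over baseline F0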
# CHO-K1 Tl ctr: nonspecific thallium flux increase in parental CHO-K1, confirmation, counter-screen for KCNQ2 potentiator project, cell-based, FluxOR thallium flux, duplicate. shares compounds with KCNQ2 pot. parental CHO-K1 cells, FluxOR thallium flux fluorescence; zero = vehicle mean+3SD, 100% = vehicle-minus-blank window. activity increase over 3SD of controls, % at 10 µM. hit rate 43% among 1,200. AID 2282, 2010;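 active means signal rise of at least 3 SD above the untreated control mean, in both duplicate wells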;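 further: counter screen of KCNQ2 potentiator hits so any rise reflects channel-independent effects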
# KCNQ1 pot spec: human KCNQ1 channel potentiation off-target, confirmation, selectivity assay for KCNQ2 potentiator project, cell-based, CHO, FluxOR thallium flux; shares compounds with KCNQ2 pot; CHO KCNQ1 stable, FluxOR thallium flux fluorescence; beyond 3SD, as % of vehicle-control signal; activation over 3SD threshold, % at 10 µM; hit rate 28% among 1,200;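 active means fluorescence ratio rise of at least 3 SD of vehicle wells above their mean, in both replicate wells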;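 further: 0% = vehicle mean plus 3 SD and 100% = vehicle minus unstimulated blank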
# KCNQ2 pot conf: rat KCNQ2 channel potentiators, confirmation, cell-based, CHO, FluxOR thallium flux, duplicate. hit rate 68% among 1,200. CHO-KCNQ2 cells, FluxOR thallium flux fluorescence. potentiation, less the hit threshold, % at 10 µM. shares compounds with KCNQ2 pot;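 active means fluorescence ratio rising 3 SD or more over the vehicle control mean in both replicates, plus primary screen hit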;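 further: peak minus minimum thallium fluorescence divided by baseline after K/Tl stimulus; 0% = vehicle mean plus 3 SD and 100% = vehicle minus unstimulated blank difference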
# Kir2-1 sel: mouse Kir2.1 channel activation off-target, confirmation, selectivity assay for KCNQ2 potentiator project, cell-based, HEK293, FluxOR thallium flux. shares compounds with KCNQ2 pot. HEK293 Kir2.1, FluxOR thallium flux fluorescence. activity over 3SD threshold, % at 10 µM. hit rate 2% among 1,200. AID 2345, 2010;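 active means fluorescence ratio rise of at least 3 SD above the vehicle-control mean, seen in both replicates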;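 further: 0% = vehicle mean plus 3 SD and 100% = vehicle minus no-stimulus blank window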
# KCNQ2 W236L MoA: potentiators of retigabine-insensitive KCNQ2 W236L, mechanism study for KCNQ2 potentiator project, cell-based, rat KCNQ2 W236L, CHO, automated patch clamp. shares compounds with KCNQ2 pot. automated patch clamp current. current increase over 3SD of negative controls (%), hits give high values, % at 25 µM. hit rate 10% among 940. AID 2558, 2010;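 active means current increase at least 3 SD of the untreated controls above them in both duplicate recordings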
# Starred values were filed as active, the others as inactive; i = inactive; . = no result given; ! = a repeat was not active. This is a sample that favours compounds with a hit; in the whole collection about 1.6% have one here.
SMILES,KCNQ2 block,KCNQ2 pot,Kir21 conf inh,HEK293 Tl flux,others
N/C(=N\OC(=O)CC1CCCCC1)c1ccc([N+](=O)[O-])cc1,i,.,.,.,
Cc1ccoc1C(=O)Nc1ccc2ccccc2c1,i,19*,i,i,CHO-K1 Tl ctr=49*;KCNQ1 pot spec=-17;KCNQ2 pot conf=75*;Kir2-1 sel=-18;KCNQ2 W236L MoA=i
Cc1ccc2[nH]c(CNC(=O)c3ccc(F)cc3)cc2c1,i,0.01,.,.,
CCNC(=O)/C(=C\c1ccc2c(c1)OCO2)NC(=O)c1ccc(Br)cc1,i,.,.,.,
CCCCCc1cc(O)c2c(C)cc(=O)oc2c1,i,0.22,.,.,
CCOc1ccc(NC(=O)c2cc(S(=O)(=O)N3CCOCC3)cn2C)cc1,i,0.18,.,.,
CCOC(=O)C(=CNc1ccc(S(N)(=O)=O)cc1)C(=O)OCC,i,.,.,.,
CC(C)CNC(=O)[C@H]1N2C(=O)c3ccccc3C2SC1(C)C (stereo not given in full),i,.,.,.,
Cc1ccc2c(c1)c1c3n2CCN(C(=O)CCl)C3CCC1 (stereo not given),i,.,i,i,
O=C(CSc1n[nH]c(=O)n1Cc1ccccc1)Nc1ccc(F)c(F)c1F,i,0.26,.,.,
CCCCN(c1ccccc1)S(=O)(=O)N(C)C,i,.,.,.,
CSc1ccc(S(=O)(=O)NCc2ccccc2)cc1,i,.,.,.,
O=C(NCCN1CCN(c2ccccc2)CC1)Nc1ccccc1Br,i,1.6,.,.,
COc1cc(Br)cc(/C=N/NC(=O)Cc2ccccc2)c1O,i,5.3*,i,72%*,CHO-K1 Tl ctr=-10;KCNQ1 pot spec=-18;KCNQ2 pot conf=8.0*;Kir2-1 sel=-36;KCNQ2 W236L MoA=i
COCCN(CC1CCCN(C2Cc3ccccc3C2)C1)C(=O)CCC(N)=O (stereo not given),i,.,.,.,
O=C(NNc1cc(N2CCOCC2)nc(N2CCOCC2)n1)c1ccc(Cl)c(Cl)c1,i,3.1,.,.,
COCCn1c(N)c(N(Cc2ccccc2)C(=O)COc2ccc(F)cc2Cl)c(=O)[nH]c1=O,i,.,.,.,
O=C(CCN1CCCCC1)c1ccc2c(c1)OCCO2,i,.,.,.,
CC1(C)CC2CC(C)(CN2C(=O)NC(=O)c2ccccc2)C1 (stereo not given),i,.,.,.,
COc1ccc(-n2nc3c(c2NC(=O)c2cc4ccccc4o2)CS(=O)(=O)C3)cc1,i,.,.,.,
COc1ccc(-c2nc(=S)c3ccc4ccccc4c3[nH]2)cc1,i,20*,i,152%*,CHO-K1 Tl ctr=-16;KCNQ1 pot spec=-48;KCNQ2 pot conf=23*;Kir2-1 sel=-31;KCNQ2 W236L MoA=i
CC(C)=NOc1nc(N2CCOCC2)nc(N2CCOCC2)n1,i,0.22,.,.,
O=C(Oc1cccc(OC(=O)c2ccco2)c1)c1ccco1,i,0.44,51%*,i,
Cc1ccc2c(c1)N(C(=O)CCC(=O)NCc1ccccc1)CC(C)O2 (stereo not given),i,.,.,.,
O=c1c2ccccc2nc(SCc2ccccc2Cl)n1Cc1ccccc1,i,.,.,.,
SMILES,KCNQ2 block,KCNQ2 pot,Kir21 conf inh,HEK293 Tl flux,others
COCCNC(=O)/C(C#N)=C/c1ccc(OC(=O)c2cccs2)c(OC)c1,i,.,i,i,
O=C(Cc1c(F)c(F)c(F)c(F)c1F)Nc1nc(-c2ccccc2)cs1,i,.,.,.,
O=C(NCC(=O)N1CC=C(c2ccccc2)CC1)c1ccco1,i,.,.,.,
COc1ccccc1C(=O)NNC(=O)C(=O)Nc1ccc(C)cc1,i,22*,i,416%*,CHO-K1 Tl ctr=-21;KCNQ1 pot spec=25*;KCNQ2 pot conf=47*;Kir2-1 sel=-17;KCNQ2 W236L MoA=i
Cc1ccc(Cl)cc1N1CCN(C(=O)CCCn2c(=O)c3cccn3c3cccnc32)CC1,i,.,.,.,
COc1cccc(/C(C)=N/NS(=O)(=O)c2ccc(Cl)cc2)c1,i,1,.,.,
CN(CC(=O)Nc1ccc(OC(F)(F)F)cc1)C1CCCCC1,i,.,.,.,
CCCCN(CCCNC(=O)CN1C(=O)COc2ccc(S(=O)(=O)N3CCC(C)CC3)cc21)Cc1ccccc1,i,0.9,66%*,i,
Cc1cc(C)c(NC(=O)C2C3/C=C\CCCCC32)c(C)c1 (stereo not given),i,12*,i,i,CHO-K1 Tl ctr=-15;KCNQ1 pot spec=-20;KCNQ2 pot conf=56*;Kir2-1 sel=-28;KCNQ2 W236L MoA=i
O=C(Nc1ccccc1C(=O)NC(Cc1ccccc1)C(=O)O)c1ccccc1 (stereo not given),i,.,.,.,
CCC(C(=O)Nc1ccc(C(=O)O)cc1NC(=O)C(CC)c1ccccc1)c1ccccc1 (stereo not given),i,.,.,.,
O=C(NC(=O)N1CCCCCC1)c1ccc(Cl)cc1,i,0.83,.,.,
COc1cccc(-c2nnc(Nc3nc4c(F)cccc4s3)o2)c1,i,9.7*,i,234%*,CHO-K1 Tl ctr=-7;KCNQ1 pot spec=37*;KCNQ2 pot conf=29*;Kir2-1 sel=-22;KCNQ2 W236L MoA=i
CSc1ccc2c(c1)C(N1CCN(C)CC1)Cc1ccccc1S2 (stereo not given),-6.8*!,-6.8,40%*,i,
Cc1cc(F)ccc1NCC(=O)Nc1ccccc1Br,i,.,.,.,
CCOC(=O)c1c(NS(C)(=O)=O)sc2c1CCC(C)C2 (stereo not given),i,2.2,i,178%*,
Cc1ccc(OCCN(C)C(=O)C2CCC(=O)N(CCCN3CCCC3=O)C2)cc1 (stereo not given),i,1.2,.,.,
COc1ccc(OC)c(CCNC(=O)c2ccc3c(c2)N(Cc2ccc(F)cc2)CCS3)c1,i,.,.,.,
CCCCNc1c(-c2cccc(-c3cc(C(C)=O)cs3)c2)nc2ccc(C)cn12,i,.,.,.,
NC(N)=NN=C1CCCCCCCCCCC1,i,.,i,i,
O=c1c2ccccc2nc(SCc2nnc(-c3ccccc3Br)o2)n1-c1ccccc1,i,.,.,.,
